High-throughput results: PubChem, The Scripps Research Institute Molecular Screening Center
Shown are actives, neighbours in structure and some others; about 2.9% of the full set was active somewhere.
KLK7 zymogen act = proKLK7 (human) activation, primary screen; purified proKLK7, EDANS-DABCYL substrate fluorescence; 100% is mature enzyme control, 0% vehicle; activation, % at 7 µM; actives 0.9% (n = 370,000); AID 652039;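 active = activation above the mean of all tested compounds plus 3 SD, computed per campaign excluding outliers beyond control limits, cut at about 13% in these data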
ADAM10 inh = ADAM10 inhibition, QFRET primary screen; recombinant ADAM10, EDANS/DABCYL FRET peptide cleavage, 3 h; actives 0.62% (n = 370,000); inhibition, % at 7 µM; AID 720582;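 active = inhibition above a per-campaign cutoff equal to the mean of compounds falling between control-based bounds plus 3 SD, cut at about 20% in these data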
PLCb3 inh = inhibitors of human phospholipase C beta3; Purified PLC-beta3, fluorogenic substrate, fluorescence; inhibition, % at 12.2 µM; actives 0.18% (n = 370,000); AID 720704; in the data active = inhibition above about 11%
ADAM17 inh = inhibitors of human ADAM17; recombinant ADAM17, EDANS/DABCYL FRET peptide cleavage; actives 0.83% (n = 370,000); P78536; inhibition, % at 6.95 µM;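 active = inhibition above the mean of compounds lying between control limits plus 3 SD, set per campaign, cut at about 8.5% in these data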
PLCg1 inh = blocks human PLC-gamma1 enzyme activity; P19174; purified PLC-gamma1, fluorogenic substrate, fluorescence; inhibition, % at 12.2 µM; actives 0.84% (n = 370,000); in the data active = inhibition above about 9.5%
ADAM10 confirm = confirmation of inhibitors of human ADAM10; shares compounds with ADAM10 inh; ADAM10 QFRET peptide cleavage, EDANS fluorescence; inhibition, % at 6.95 µM; actives 1% (n = 2,100); AID 743208;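 active = inhibition above about 20% chosen separately for each screening run, limit read from the data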
ADAM17 counter = counter-screen for ADAM10 exosite inhibitors: inhibitors of human ADAM17; shares compounds with ADAM10 inh; ADAM17 QFRET peptide cleavage, EDANS fluorescence; inhibition, % at 6.95 µM; actives 0.5% (n = 2,100);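 active = mean triplicate inhibition above the solvent-only control wells' mean plus 3 SD, cut at about 12% in these data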
ADAM10 ctr = ADAM10 inhibition, counter-screen for ADAM17 exosite hits; inhibition, % at 6.95 µM; recombinant ADAM10, EDANS/DABCYL FRET peptide cleavage, 3 h; actives 47% (n = 2,900); shares compounds with ADAM17 inh;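 active = mean inhibition over the triplicate runs exceeds the activity threshold set in the earlier primary screen, cut at about 20% in these data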
ADAM17 confirm = human ADAM17 inhibition, confirmation. shares compounds with ADAM17 inh. actives 65% (n = 2,900). inhibition, % at 6.95 µM. recombinant ADAM17, EDANS/DABCYL QFRET peptide cleavage. AID 743257;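 active = mean inhibition across replicates above the hit cutoff set in the primary screen, cut at about 8.5% in these data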
Each line names hits and unclear results; the compound was inactive in the other large screens (follow-up assays come after a bar, where shown).

CCCCN1CC(COCc2ccccc2)Oc2cccc(OCCN3C(=O)[C@@H]4[C@H](C3=O)C3C=C[C@H]4C3)c2S1(=O)=O (stereo partly specified)	ADAM10 inh 26, ADAM17 inh 13 | ADAM10 confirm inactive | ADAM17 counter inactive | ADAM10 ctr 44 | ADAM17 confirm 18
Cc1nc(NC(=O)C2CC2)sc1C(=O)Nc1ccccc1	none
O=C(CSc1n[nH]c(=O)[nH]c1=O)c1ccccc1[N+](=O)[O-]	none
Cc1ccc(C)c(NC(=O)CN(C)C(=O)c2ccc(-n3cncn3)c([N+](=O)[O-])c2)c1	none
COc1ccc2c(c1)cc(C(O)c1ccccn1)n2S(=O)(=O)c1ccccc1 (stereo unspecified)	none
OC(c1ccc(F)c(F)c1)c1nc(-c2ccc(F)c(Cl)c2)cs1 (stereo unspecified)	ADAM10 inh 22, ADAM17 inh 8.9 | ADAM10 confirm inactive | ADAM17 counter inactive | ADAM10 ctr 36 | ADAM17 confirm 16
Cc1noc(C)c1COc1ccc(C(=O)OCC(=O)Nc2ccc3ccccc3c2)cc1	ADAM10 inh 20, ADAM17 inh 8.8 | ADAM10 confirm inactive | ADAM17 counter inactive | ADAM10 ctr 33 | ADAM17 confirm 19
O=C1/C(=C\c2ccc(O)c(O)c2)SC(=S)N1Cc1ccccc1	ADAM10 inh 23, ADAM17 inh 8.9 | ADAM10 confirm inactive | ADAM17 counter inactive | ADAM10 ctr 36 | ADAM17 confirm 21
Cc1ccccc1NC(=O)C1CCCN(c2ncnc3onc(-c4ccc(F)cc4)c23)C1 (stereo unspecified)	none
C[C@H](NC(=O)c1nc[nH]c1C(=O)N[C@@H](Cc1ccccc1)C(=O)OC(C)(C)C)C(=O)OC(C)(C)C	ADAM10 inh 22, ADAM17 inh 10.0 | ADAM10 confirm inactive | ADAM17 counter inactive | ADAM10 ctr 50 | ADAM17 confirm 24
CN(C(=O)CC1C(=O)NCCN1Cc1ccc(F)c(F)c1)C1CCOCC1 (stereo unspecified)	none
OC(c1ccc(F)c(F)c1)c1nc(-c2cccc(C(F)(F)F)c2)cs1 (stereo unspecified)	ADAM10 inh 26, ADAM17 inh 9.4 | ADAM10 confirm inactive | ADAM17 counter inactive | ADAM10 ctr inactive | ADAM17 confirm 14
COc1cc(NC(=O)c2ccccc2)c(C)cc1NC(=O)CSc1nnc(-c2ccccc2F)n1-c1ccc(C)cc1	ADAM10 inh 26, ADAM17 inh 12 | ADAM10 confirm inactive | ADAM17 counter inactive | ADAM10 ctr 31 | ADAM17 confirm 18
CC(C)c1c(C(=O)N/N=C/c2cccc3ccccc23)nnn1-c1nonc1N	ADAM10 inh 20, ADAM17 inh 10 | ADAM10 confirm inactive | ADAM17 counter inactive | ADAM10 ctr 27 | ADAM17 confirm 20
Cc1ccc(-c2nc(NCc3ccco3)c3ccccc3n2)cc1	none
COc1ccc(C(=O)Nc2ccccc2)cc1S(=O)(=O)NCc1ccco1	none
CCCCCCCC/C=C\CCCCCCCC(=O)NCCc1ccc(O)c(O)c1	ADAM10 inh 28, ADAM17 inh 13 | ADAM10 confirm inactive | ADAM17 counter inactive | ADAM10 ctr 26 | ADAM17 confirm 17
CCOc1ccc(CCN2C(=S)N([C@@H](Cc3ccc(O)cc3)CN3CCC[C@@H]3CN3C(=S)NC[C@@H]3CC(C)C)C[C@@H]2Cc2ccc(O)cc2)cc1	ADAM10 inh 23, ADAM17 inh 9.8 | ADAM10 confirm inactive | ADAM17 counter inactive | ADAM10 ctr 47 | ADAM17 confirm 24
COc1ccc(C(O)c2nc(-c3cccc(C(C)C)c3)cs2)cc1 (stereo unspecified)	ADAM10 inh 21, ADAM17 inh 11 | ADAM10 confirm inactive | ADAM17 counter inactive | ADAM10 ctr inactive | ADAM17 confirm 8.7
CC(NC(=O)C1CC=CCC1C(=O)O)C1CC2CCC1C2 (stereo unspecified)	none
COc1cc(/C=N/NC(=O)c2nonc2N)cc(OC)c1OC	none
